# Results: PubChem BioAssay
# Active and inactive are the calls of the source.
# Columns and labels:
# [1] = small molecules captured by biotinylated probe aFSTL3 – biochemical, small-molecule microarray, fluorescence 635/667, stem cell growth factor project, primary screen (AID 1064); conditions: higher = more signal;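 also: measures binding of the biotinylated anti-FSTL3 antibody to printed compounds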
# [2] = binders from COS7 lysate, DM2A8 probe, primary screen, torsin A project, cell lysate, small-molecule microarray, fluorescence 635/667 (AID 1065); conditions: higher = more signal, COS7 lysate expressing mutant human TOR1A
# [3] = small molecules captured by biotinylated probe aFGF2 – biochemical, small-molecule microarray, fluorescence 635/667, stem cell growth factor project, primary screen (AID 1067); conditions: higher = more signal;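 also: measures binding of biotinylated aFGF2 protein to printed compounds on slides; z-score merges feature fluorescence and signal-to-noise across triplicate slides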
# [4] = small molecules captured by biotinylated probe aFGF10 – biochemical, small-molecule microarray, fluorescence 635/667, stem cell growth factor project, primary screen (AID 1071); conditions: higher = more signal;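 also: score merges 667 nm spot intensity and signal to noise from triplicate slides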
# [5] = biological target: Neurogenic locus notch homolog protein 2 (Homo sapiens) (UniProt Q04721); experiment: small molecules binding Notch2 protein – biochemical, small-molecule microarray, 635 nm fluorescence, stem cell growth factors, primary screen (AID 1073); conditions: higher = more signal
# Neurogenic locus notch homolog protein 2 (Homo sapiens), sequence (Q04721 whole entry, looked up, canonical isoform): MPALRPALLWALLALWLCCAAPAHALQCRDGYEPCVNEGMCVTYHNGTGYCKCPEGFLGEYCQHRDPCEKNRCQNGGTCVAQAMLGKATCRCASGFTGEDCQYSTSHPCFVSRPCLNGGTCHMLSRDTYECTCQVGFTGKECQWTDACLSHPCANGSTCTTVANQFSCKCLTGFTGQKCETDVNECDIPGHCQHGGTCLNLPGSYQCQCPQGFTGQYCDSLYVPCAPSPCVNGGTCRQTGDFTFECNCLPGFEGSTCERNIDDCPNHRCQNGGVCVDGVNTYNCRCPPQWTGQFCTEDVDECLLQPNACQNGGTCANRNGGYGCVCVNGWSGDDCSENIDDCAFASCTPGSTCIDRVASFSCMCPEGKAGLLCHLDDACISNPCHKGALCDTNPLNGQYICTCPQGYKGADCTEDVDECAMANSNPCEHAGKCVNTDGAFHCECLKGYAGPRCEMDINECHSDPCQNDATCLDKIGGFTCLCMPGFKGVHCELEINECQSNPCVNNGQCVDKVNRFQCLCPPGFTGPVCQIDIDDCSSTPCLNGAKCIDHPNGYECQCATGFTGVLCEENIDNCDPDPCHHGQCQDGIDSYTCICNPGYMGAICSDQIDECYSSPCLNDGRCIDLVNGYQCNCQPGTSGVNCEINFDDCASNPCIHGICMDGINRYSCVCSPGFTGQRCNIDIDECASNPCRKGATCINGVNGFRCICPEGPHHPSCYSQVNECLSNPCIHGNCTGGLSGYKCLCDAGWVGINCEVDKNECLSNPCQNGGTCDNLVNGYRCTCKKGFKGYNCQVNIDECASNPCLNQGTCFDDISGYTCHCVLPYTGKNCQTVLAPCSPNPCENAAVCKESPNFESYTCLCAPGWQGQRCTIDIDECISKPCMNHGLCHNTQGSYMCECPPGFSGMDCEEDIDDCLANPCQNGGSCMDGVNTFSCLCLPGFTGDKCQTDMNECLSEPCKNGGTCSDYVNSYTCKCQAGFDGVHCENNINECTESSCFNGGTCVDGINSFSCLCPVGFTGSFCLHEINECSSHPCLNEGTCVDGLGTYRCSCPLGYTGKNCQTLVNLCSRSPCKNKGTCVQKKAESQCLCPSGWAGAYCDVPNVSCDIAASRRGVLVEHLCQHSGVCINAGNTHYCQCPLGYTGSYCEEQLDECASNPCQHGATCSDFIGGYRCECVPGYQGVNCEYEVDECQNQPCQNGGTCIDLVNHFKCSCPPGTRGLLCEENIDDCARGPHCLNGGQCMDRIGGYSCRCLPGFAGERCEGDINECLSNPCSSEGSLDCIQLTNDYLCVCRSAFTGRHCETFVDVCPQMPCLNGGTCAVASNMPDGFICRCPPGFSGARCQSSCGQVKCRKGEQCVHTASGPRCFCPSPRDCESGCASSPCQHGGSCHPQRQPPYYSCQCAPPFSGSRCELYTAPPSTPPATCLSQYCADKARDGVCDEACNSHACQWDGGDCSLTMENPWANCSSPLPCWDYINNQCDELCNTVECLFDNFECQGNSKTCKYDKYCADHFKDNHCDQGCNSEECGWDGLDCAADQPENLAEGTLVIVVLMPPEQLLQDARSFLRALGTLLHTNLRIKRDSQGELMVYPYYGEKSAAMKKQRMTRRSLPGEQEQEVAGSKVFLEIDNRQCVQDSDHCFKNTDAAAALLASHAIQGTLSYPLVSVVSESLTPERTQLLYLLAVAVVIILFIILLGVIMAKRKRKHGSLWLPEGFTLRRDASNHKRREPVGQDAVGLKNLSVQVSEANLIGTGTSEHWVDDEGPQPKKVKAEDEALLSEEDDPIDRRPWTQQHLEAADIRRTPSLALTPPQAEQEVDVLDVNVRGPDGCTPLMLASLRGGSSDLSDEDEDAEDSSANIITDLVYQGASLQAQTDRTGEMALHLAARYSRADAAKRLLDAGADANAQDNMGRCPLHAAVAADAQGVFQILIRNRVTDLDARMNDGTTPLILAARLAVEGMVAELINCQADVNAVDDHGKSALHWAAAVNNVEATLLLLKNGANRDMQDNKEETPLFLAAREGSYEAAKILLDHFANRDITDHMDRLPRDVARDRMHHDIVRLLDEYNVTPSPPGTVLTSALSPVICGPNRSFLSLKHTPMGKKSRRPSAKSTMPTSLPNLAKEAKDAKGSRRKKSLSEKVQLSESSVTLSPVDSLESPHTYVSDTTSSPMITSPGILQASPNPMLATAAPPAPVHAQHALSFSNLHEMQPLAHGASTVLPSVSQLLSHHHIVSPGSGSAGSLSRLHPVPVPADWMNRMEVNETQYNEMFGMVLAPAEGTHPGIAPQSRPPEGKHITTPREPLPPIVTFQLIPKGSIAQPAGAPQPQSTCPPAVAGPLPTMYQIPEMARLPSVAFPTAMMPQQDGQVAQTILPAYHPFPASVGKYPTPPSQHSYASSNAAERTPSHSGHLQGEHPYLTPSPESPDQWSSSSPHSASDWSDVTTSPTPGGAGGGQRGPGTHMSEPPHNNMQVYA
# [6] = biological target: Pro-neuregulin-1, membrane-bound isoform (Homo sapiens) (UniProt Q02297); experiment: small molecules binding neuregulin-1 protein – biochemical, small-molecule microarray, fluorescence 635/667, psychiatric disease protein project, primary screen (AID 1075); conditions: NRG1 binding, 635 nm fluorescence, higher = more signal;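 also: score combines 667 nm spot fluorescence with signal to noise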
# Pro-neuregulin-1, membrane-bound isoform (Homo sapiens), sequence (Q02297 whole entry, looked up, the tested form may be a part, canonical isoform): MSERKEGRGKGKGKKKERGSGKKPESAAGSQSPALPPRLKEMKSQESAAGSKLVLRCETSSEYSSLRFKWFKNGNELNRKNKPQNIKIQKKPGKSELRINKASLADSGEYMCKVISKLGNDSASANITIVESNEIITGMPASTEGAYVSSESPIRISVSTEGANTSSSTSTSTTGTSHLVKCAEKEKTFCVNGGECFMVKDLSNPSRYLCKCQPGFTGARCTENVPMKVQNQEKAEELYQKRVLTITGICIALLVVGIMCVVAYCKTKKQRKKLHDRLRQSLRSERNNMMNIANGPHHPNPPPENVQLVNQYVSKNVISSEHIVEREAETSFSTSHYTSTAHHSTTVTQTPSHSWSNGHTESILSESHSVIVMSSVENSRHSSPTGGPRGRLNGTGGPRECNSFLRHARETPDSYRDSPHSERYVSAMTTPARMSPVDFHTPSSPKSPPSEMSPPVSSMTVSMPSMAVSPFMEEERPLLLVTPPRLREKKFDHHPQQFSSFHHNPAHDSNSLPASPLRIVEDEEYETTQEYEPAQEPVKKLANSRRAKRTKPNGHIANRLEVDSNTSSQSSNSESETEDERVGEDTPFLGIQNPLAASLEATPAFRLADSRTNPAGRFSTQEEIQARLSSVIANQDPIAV
# [7] = test system: Neuregulin-1 EGF-like domain; experiment: small molecules binding NRG1 EGF domain – biochemical, small-molecule microarray, 635 nm fluorescence, primary screen (AID 1081); conditions: higher = more signal;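 also: binding of the protein to compounds printed on small-molecule microarray slides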
# [8] = FRG1 expression reporter modulators in myotubes – cell-based, C2C12 myotubes, firefly/Renilla luciferase, luminescence, FRG1 inhibition for FSHD, primary screen (AID 1084); conditions: FRG1 promoter luciferase, higher = more signal, called active from +8 up or from −8 down
# [9] = small molecules captured by biotinylated probe aFST – biochemical, small-molecule microarray, fluorescence 635/667, stem cell growth factor project, primary screen (AID 1086); conditions: higher = more signal;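 also: score merges 667 nm fluorescence with signal-to-noise of each printed compound spot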
# [10] = binders of probe aHhip on microarray, primary screen, stem cell growth factor project, biochemical, small-molecule microarray, fluorescence 635/667 (AID 1087); conditions: higher = more signal;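 also: score merges spot fluorescence at 667nm with spot signal to noise ratio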
# [11] = test system: PRMT1 (protein arginine N-methyltransferase 1); experiment: small molecules binding arginine methyltransferase PRMT1 – biochemical, small-molecule microarray, 635 nm fluorescence, primary screen (AID 1088); conditions: higher = more signal;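 also: binding of Prmt1 protein to compounds spotted on small-molecule microarray slides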
# [12] = growth effects on S. cerevisiae YJM789 – YJM789 clinical isolate, OD600, 24 h, basal, primary screen (AID 1089); conditions: higher = more signal, called active from +8 up or from −8 down;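 also: growth of clinical yeast isolate S. cerevisiae YJM 789 seeded 1000 cells per well; test concentration not given here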
# [13] = S. pombe growth modifiers, basal conditions – strain 972, OD600, 24 h, no modulator, primary screen (AID 1090);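 also: basal condition with compound alone and no growth modifier present; test concentration not given here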; conditions: S. pombe 972 growth, higher = more signal, called active from +8 up or from −8 down
# [14] = budding yeast growth modifiers under rapamycin – strain BY4716, OD600, 96 h, primary screen (AID 1091); also: test concentration not given here; conditions: S. cerevisiae BY4716 + rapamycin, higher = more signal, called active from +8 up or from −8 down
# [15] = biological target: Torsin-1A-interacting protein 2 (Homo sapiens) (UniProt Q8NFQ8); experiment: small molecules binding lysate-expressed LULL1 – cell lysate, human LULL1 lysate, 635/667 nm fluorescence, primary screen (AID 1092); conditions: small-molecule microarray, hLULL1 lysate binding, 635 nm fluorescence; higher = more signal;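 also: probe is lysate of COS7 cells overexpressing human LULL1; score merges per-feature 667 nm fluorescence with signal-to-noise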
# Torsin-1A-interacting protein 2 (Homo sapiens), sequence (Q8NFQ8 whole entry, looked up): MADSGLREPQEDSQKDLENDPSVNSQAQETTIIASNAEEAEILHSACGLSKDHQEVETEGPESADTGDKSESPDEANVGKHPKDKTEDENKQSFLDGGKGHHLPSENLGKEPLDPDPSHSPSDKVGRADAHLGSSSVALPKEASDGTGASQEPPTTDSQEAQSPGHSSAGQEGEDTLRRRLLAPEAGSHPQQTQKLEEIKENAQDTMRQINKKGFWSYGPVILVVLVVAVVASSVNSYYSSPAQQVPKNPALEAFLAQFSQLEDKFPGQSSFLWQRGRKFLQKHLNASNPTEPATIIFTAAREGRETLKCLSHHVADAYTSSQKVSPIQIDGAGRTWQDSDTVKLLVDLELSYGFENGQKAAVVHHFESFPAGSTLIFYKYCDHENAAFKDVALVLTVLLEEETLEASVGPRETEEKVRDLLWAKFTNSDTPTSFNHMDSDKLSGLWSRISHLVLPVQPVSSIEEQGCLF
# [16] = optical density change of DRC41 E. coli – strain DRC41, OD650, 24 h, E. coli filamentation project, primary screen (AID 1093);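 also: MC1000 strain lacking acrAB efflux and sulA so SOS filamentation is blocked; test concentration not given here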; conditions: E. coli DRC41 growth, higher = more signal, called active from +8 up or from −8 down
# [17] = probe aLefty2 binding to arrayed compounds – biochemical, biotinylated probe, 635/667 nm fluorescence, primary screen (AID 1094); conditions: small-molecule microarray, higher = more signal;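 also: score merges spot fluorescence near 667 nm with spot signal-to-noise ratio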
# [18] = test system: Noggin (protein binding on small-molecule microarray); experiment: small molecules binding Noggin protein – biochemical, 635/667 nm fluorescence, primary screen (AID 1095); conditions: 635 nm fluorescence, higher = more signal;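 also: score merges 667 nm feature fluorescence with signal to noise over triplicate slides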
# [19] = biological target: Neurogenic locus notch homolog protein 3 (Homo sapiens) (UniProt Q9UM47); experiment: small molecules binding NOTCH3 protein – biochemical, 635/667 nm fluorescence, primary screen (AID 1096); conditions: small-molecule microarray, 635 nm fluorescence, higher = more signal
# [20] = probe aEGFR binding to arrayed compounds – biochemical, biotinylated probe, 635/667 nm fluorescence, primary screen (AID 1097); conditions: small-molecule microarray, higher = more signal;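 also: probe is a biotinylated anti-EGFR antibody binding compounds printed on slides; score combines fluorescence near 667 nm and signal to noise of each spot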
Structure (SMILES),composite z-score [1],composite z-score [2],composite z-score [3],composite z-score [4],composite z-score [5],composite z-score [6],composite z-score [7],z-score [8],composite z-score [9],composite z-score [10],composite z-score [11],z-score [12],z-score [13],z-score [14],composite z-score [15],z-score [16],composite z-score [17],composite z-score [18],composite z-score [19],composite z-score [20]
C=CCC(OC(C)=O)[C@@H]1[C@@H](N(Cc2cc3ccccc3o2)C(=O)c2ccc(-c3ccccc3)cc2)c2cc(OCCCO)ccc2N1C(=O)Cc1ccc2ccccc2c1 (stereo not given in full),0.179,-0.499,-0.0428,0.101,-0.14,-0.0892,-0.5,-1.28 (inactive),0.261,0.17,-0.598,1.06 (inactive),0.263 (inactive),1.49 (inactive),0.898,0.0672 (inactive),-0.166,-0.125,-0.376,-0.166
COC(=O)[C@@]1(Cc2ccc(F)cc2)[C@H]2c3cc(C(=O)N4CCCC4)n(Cc4ccc(Cl)c(C(F)(F)F)c4)c3C[C@H]2CN1C(=O)c1ccccc1,2,0.554,0.713,1.04,1.73,1.61,1.14,0.339 (inactive),2.44,3.55,0.444,0.307 (inactive),2.12 (inactive),3.84 (inactive),3.26,-0.482 (inactive),1.12,-0.21,1.07,0.915
CC(C)C(=C=CC[C@H](O)c1ccccc1OCCO)CCO,0.0409,-0.0204,-0.152,0.161,-0.679,0.319,0.614,0.129 (inactive),-0.0031,-0.0994,1.35,-0.655 (inactive),-0.39 (inactive),-0.236 (inactive),2.48,-0.105 (inactive),0.0349,-0.143,-0.131,-0.0915
COc1ccccc1CN1C(=O)c2ccccc2[C@](Cc2ccccc2I)(C(=O)NC2CC2)[C@@H]1c1ccc(CO)cc1,-0.532,0.46,0.0673,0.531,1.32,0.949,1.42,-2.86 (inactive),0.653,0.136,1.54,-0.357 (inactive),0.642 (inactive),2.01 (inactive),3.3,0.199 (inactive),-0.117,1.1,1.06,-0.0897
C=C(CCCC)/C(=C/C[C@@H](OC(=O)c1ccncc1)c1ccc(CO)o1)c1cc(C(=O)OC)ccc1OC,-0.489,1.44,-0.0887,0.318,0.738,1.52,1.27,-0.986 (inactive),0.448,0.0722,1.45,-0.169 (inactive),-1.75 (inactive),-0.331 (inactive),2.3,0.635 (inactive),-0.101,0.752,1.07,0.107
O=C1C2C=CC(C(O)CCc3ccccc3)N(Nc3ccccc3)C2C(=O)N1c1ccccc1 (stereo not given),0.572,1.83,0.288,0.83,1.61,2.09,1.22,0.0878 (inactive),1.15,-0.0645,1.49,0.655 (inactive),0.226 (inactive),1.43 (inactive),3.4,-1.88 (inactive),0.231,0.0749,1.02,0.0864
C=CCNC(=O)[C@@H]1[C@H]2C(=O)O[C@H](c3ccccc3)[C@H](c3ccccc3)N2[C@H](c2ccccc2OCCO)[C@@]12C(=O)N(C(=O)OCCOC)c1ccc(C#CCC(C(=O)OC)C(=O)OC)cc12,2.39,0.691,0.605,1.16,1.6,2.26,1.31,0.847 (inactive),3.09,0.856,1.53,1.38 (inactive),2.06 (inactive),6.46 (inactive),3.56,0.221 (inactive),0.891,1.9,1.07,0.573
C=CCC(OC(C)=O)[C@@H]1[C@@H](N(Cc2cc3ccccc3o2)C(=O)c2ccc(C)cc2)c2cc(OCCCO)ccc2N1C(=O)c1ccc(-c2ccccc2)cc1 (stereo not given in full),-0.292,0.195,0.0337,0.18,0.127,-0.158,-0.491,-1.35 (inactive),-0.21,0.113,-0.486,-6.89 (inactive),-1.27 (inactive),-2.17 (inactive),0.666,-0.818 (inactive),0,0.132,-0.217,-0.258
O=C1C[C@@](C(=O)O)(c2ccc([N+](=O)[O-])cc2)[C@@H](c2ccc(CO)cc2I)N1CC12CC3CC(CC(C3)C1)C2,0.525,0.773,-0.124,0.14,1.41,1.48,0.843,-1.55 (inactive),0.806,0.0497,1.47,-0.12 (inactive),-3.03 (inactive),5.6 (inactive),2.79,0.177 (inactive),-0.0096,0.0251,1.06,-0.0056
CCOC(=O)C[C@H]1[C@H](OC(=O)c2ccc(C(=O)c3ccccc3)cc2)[C@@H](NC(=O)c2ccc3ccccc3n2)c2cc(OCCCO)ccc2N1C(=O)c1ccc2ccccc2n1,-0.153,0.0772,-0.16,0.56,0.876,1,0.421,-2.18 (inactive),0.845,-0.201,0.424,0.179 (inactive),0.0242 (inactive),0.418 (inactive),1.34,1.12 (inactive),0.109,0.192,0.486,0.0746
